Laboratory results taken from PubChem BioAssay (NCI).
This is part of a sample that, as a whole, favours compounds with a hit. Of some 83,000 tested, about 20% had one in any assay.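 Negative percent growth values reflect cell death: -40 means 40% of the cells present at the start died, and -100 means all died.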 Values without a mark were called inactive. Calls of active or inactive are those of the source. How the source made its calls: active means growth percent below 10; inactive means the rest.

Key:
Assay in all cases: NCI-60 one-dose screen, 48 h (100 = growth as untreated, 0 = no growth, -100 = all killed)
DU-145 prostate = conditions: 10 µM
K-562 leukemia = conditions: 10 µM
MALME-3M melanoma = conditions: 10 µM
MDA-MB-231 breast = conditions: 10 µM
RXF 393 renal = conditions: 10 µM
SF-268 CNS = conditions: 10 µM
SF-295 CNS = conditions: 10 µM
SF-539 CNS = conditions: 10 µM
UACC-257 melanoma = conditions: 10 µM
M14 melanoma = conditions: 10 µM
HCT-15 colon = conditions: 10 µM
HT29 colon = conditions: 10 µM
SNB-75 CNS = conditions: 10 µM
SNB-19 CNS = conditions: 10 µM
U251 CNS = conditions: 10 µM
PC-3 prostate = conditions: 10 µM
SK-MEL-5 melanoma = conditions: 10 µM
UACC-62 melanoma = conditions: 10 µM unless noted
LOX IMVI melanoma = conditions: 10 µM
SK-MEL-28 melanoma = conditions: 10 µM

Row | SMILES | growth (DU-145 prostate) [%] | growth (K-562 leukemia) [%] | growth (MALME-3M melanoma) | growth (MDA-MB-231 breast) [%] | growth (RXF 393 renal) [%] | growth (SF-268 CNS) [%] | growth (SF-295 CNS) | growth (SF-539 CNS) [%] | growth (UACC-257 melanoma) [%] | growth (M14 melanoma) [%] | growth (HCT-15 colon) [%] | growth (HT29 colon) | growth (SNB-75 CNS) | growth (SNB-19 CNS) [%] | growth (U251 CNS) | growth (PC-3 prostate) [%] | growth (SK-MEL-5 melanoma) | growth (UACC-62 melanoma) [%] | growth (LOX IMVI melanoma) [%] | growth (SK-MEL-28 melanoma)
1 | COc1ccc(-c2cc3c(nn2)-c2ccccc2C3=O)cc1 | 21.2 | 21.9 | -21.1% (active) | 59.5 | 71.8 | 39.1 | -40.7% (active) | 82.1 | 69.6 | 42.9 | 36.7 | -24.8% (active) | -4.76% (active) | 78.9 | -3.45% (active) | 18 | 85.3% | 84.7 | 43.3 | -49.3% (active)
2 | CC1(O)CCCCC1O (configuration not stated) | 115 | 94.6 | 106% | 108 | 112 | 106 | 110% | 97 | 83.4 | 104 | 102 | 106% | 96.5% | 97.3 | 104% | 98.4 | 107% | 96.5 | 106 | 
3 | COc1cc(C(=O)NC(=S)Nc2ccc3ccccc3c2)cc(OC)c1OC | 102 | 88 | 90.1% | 100 | 94.5 | 103 | 44.7% | 93.1 | 90.7 | 115 | 87.4 | 100% | 92% | 107 | 102% | 82.4 | 55.5% | 36.5 | 91 | 98.1%
4 | Oc1ccc2c(c1)OCC1(O)Cc3cc(O)c(O)cc3C21 (configuration not stated) | 99.1 | 20.7 | 88.8% | 93.2 | 89.1 | 96.8 | 97.1% | 91.7 | 96.6 | 90.6 | 80.6 | 92.4% | 22.8% | 117 | 90.7% | 69.5 | 95.5% | 91.5 | 98.2 | 
5 | C=CC[N+](C)(C)C | 120 | 102 | 98.8% | 108 | 100 | 112 | -10.9% (active) | 98.1 | 101 | 107 | 98.7 | 104% | 94.3% | 98.7 | 101% | 97.6 | 105% | 102 | 92.2 | 107%
6 | COC(=O)c1ccccc1Br | 102 | 111 | 98.5% | 112 | 110 | 101 | 95.1% | 102 | 114 | 88.9 | 99.6 | 110% | 80.5% | 96.4 | 106% | 80 | 107% | 94.4 | 98.4 | 159%
7 | CC(C)CCOC(=O)c1ccccc1 | 108 | 102 | 96.9% | 104 | 119 | 102 | 100% | 98.8 | 101 | 100 | 111 | 108% | 95.6% | 105 | 97.5% | 97.9 | 105% | 104 | 101 | 103%
8 | CCCCOC(=O)c1ccc(C(C)C)cc1 | 106 | 106 | 87% | 109 | 112 | 100 | 101% | 96.6 | 77.3 | 96.5 | 101 | 94.9% | 84.3% | 105 | 93.8% | 84.7 | 106% | 103 | 96.7 | 
9 | CCc1ccc(/C(C#N)=C/C=C/c2ccccc2)cc1 | 24.9 | 14.9 | 51.2% | 63.2 | 11.9 | 65.1 | 21.3% | 18.6 | 31.5 | 23.1 | 38.7 | -5.6% (active) | 0.0202% (active) | 59.5 | 21.3% | 19 | 9.25% (active) | 29.6 | 44 | 51.8%
